Experimental data published in PubChem BioAssay (EPA / NIEHS).
Values joined by “and” are separate entries in the source; they are usually repeats but may differ in a detail not shown here. Equal values may be shown once. Some structures have more than one record in an assay (separate samples or runs), and their calls can disagree. Active and inactive are the calls of the source. Rule for the calls: active = hit-call score of the fitted dose curve at least 0.9, where 1 is the maximum; inactive = score below 0.9.

Key:
[1] = read-out: Macrophage colony-stimulating factor (MCSF), CSF1 (gene 1435); test: BSK_hDFCGF_MCSF: BioMAP Diversity Plus: hDFCGF Assay for Macrophage colony-stimulating factor (MCSF) Biomarker Activity (AID 2283060); conditions: primary human foreskin fibroblasts; actives raise or lower the signal
How it was run: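 Human foreskin primary fibroblasts were treated with test chemical for 24 h, and M-CSF was then measured by ELISA. Data were fitted bidirectionally against DMSO as the negative control and activity baseline.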

[2] = BSK_hDFCGF_SRB: Viability Assessment in the BioMAP Diversity Plus: hDFCGF Assay (AID 2283061); conditions: primary human foreskin fibroblasts;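 note: cells exposed to compound for 24 h before the read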
How it was run: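 Human foreskin primary fibroblasts were treated with compound and assessed 24 h after dosing. Total protein was measured by sulforhodamine B staining (0.1% SRB after 10% TCA fixation, 560 nm read) as a cytotoxicity marker, with bidirectional fitting against DMSO baseline.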

[3] = read-out: TIMP metallopeptidase inhibitor 1 (TIMP1), TIMP1 (gene 7076); test: BSK_hDFCGF_TIMP1: BioMAP Diversity Plus: hDFCGF Assay for TIMP metallopeptidase inhibitor 1 (TIMP1) Biomarker Activity (AID 2283062); conditions: primary human foreskin fibroblasts; actives raise or lower the signal
How it was run: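 Primary human foreskin fibroblasts in the hDFCGF system were dosed with compound for 24 h, then TIMP-1 was measured by ELISA. Activity was fitted bidirectionally relative to DMSO control; parallel SRB staining assessed cytotoxicity.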

[4] = read-out: Monokine induced gamma interferon (MIG), CXCL9 (gene 4283); test: BSK_hDFCGF_MIG: BioMAP Diversity Plus: hDFCGF Assay for Monokine induced gamma interferon (MIG) Biomarker Activity (AID 2283063); conditions: primary human foreskin fibroblasts; actives raise or lower the signal
How it was run: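 ELISA read-out of MIG from primary human dermal fibroblasts 24 h post-dosing. Gain or loss of signal fitted bidirectionally, DMSO as baseline.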

[5] = read-out: Vascular cell adhesion molecule 1 (VCAM1), VCAM1 (gene 7412); test: BSK_hDFCGF_VCAM1: BioMAP Diversity Plus: hDFCGF Assay for Vascular cell adhesion molecule 1 (VCAM1) Biomarker Activity (AID 2283065); conditions: primary human foreskin fibroblasts; actives raise or lower the signal;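 for AC50: VCAM-1 protein level quantified by ELISA after 24 h chemical exposure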
How it was run: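 Primary human foreskin fibroblasts (hDFCGF system) were dosed with chemical and VCAM-1 was measured by ELISA 24 h later. Bidirectional curve fitting used DMSO as negative control and activity baseline.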

[6] = read-out: Plasminogen activator inhibitor-1 (PAI1), SERPINE1 (gene 5054); test: BSK_hDFCGF_PAI1: BioMAP Diversity Plus: hDFCGF Assay for Plasminogen activator inhibitor-1 (PAI1) Biomarker Activity (AID 2283066); conditions: primary human foreskin fibroblasts; actives raise or lower the signal
How it was run: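 PAI-1 levels in human dermal foreskin fibroblasts were quantified by ELISA 24 h after dosing, with gain or loss analysed against DMSO. Overt cytotoxicity was checked by sulforhodamine B total-protein staining in parallel cultures.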

[7] = read-out: Intercellular Adhesion Molecule 1 (ICAM1), ICAM1 (gene 3383); test: BSK_KF3CT_ICAM1: BioMAP Diversity Plus: KF3CT Assay for Intercellular Adhesion Molecule 1 (ICAM1) Biomarker Activity (AID 2283067); conditions: primary human keratinocytes with fibroblasts; actives raise or lower the signal
How it was run: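 Human keratinocyte plus foreskin fibroblast primary co-culture was exposed to chemical for 24 h. ICAM-1 was then quantified by ELISA, and the data were fit bidirectionally against DMSO as the negative control and baseline.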

[8] = read-out: Interferon-gamma inducible Protein 10 (IP10), CXCL10 (gene 3627); test: BSK_KF3CT_IP10: BioMAP Diversity Plus: KF3CT Assay for Interferon-gamma inducible Protein 10 (IP10) Biomarker Activity (AID 2283068); conditions: primary human keratinocytes with fibroblasts; actives raise or lower the signal
How it was run: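 Signal is secreted/surface IP-10 by ELISA in a human primary skin co-culture of keratinocytes and foreskin fibroblasts, taken 24 h post-dosing; DMSO served as negative control.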

[9] = BSK_KF3CT_SRB: Viability Assessment in the BioMAP Diversity Plus: KF3CT Assay (AID 2283069); conditions: primary human keratinocytes with fibroblasts;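 note: fitted for both signal gain and loss against DMSO baseline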
How it was run: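 Overt cytotoxicity is assessed as total protein by sulforhodamine B staining in parallel human skin co-cultures at 24 h after dosing. DMSO serves as negative control and baseline.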

[10] = read-out: Interleukin-1 alpha (IL1a), IL1A (gene 3552); test: BSK_KF3CT_IL1a: BioMAP Diversity Plus: KF3CT Assay for Interleukin-1 alpha (IL1a) Biomarker Activity (AID 2283070); conditions: primary human keratinocytes with fibroblasts; actives raise or lower the signal
How it was run: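 Readout is IL-1a level by ELISA, compared bidirectionally with DMSO as baseline. Cells: human keratinocytes co-cultured with foreskin fibroblasts, harvested 24 h post-dose.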

[11] = read-out: Transforming growth factor beta 1 (TGFb1), TGFB1 (gene 7040); test: BSK_KF3CT_TGFb1: BioMAP Diversity Plus: KF3CT Assay for Transforming growth factor beta 1 (TGFb1) Biomarker Activity (AID 2283072); conditions: primary human keratinocytes with fibroblasts; actives raise or lower the signal
How it was run: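 ELISA quantifies TGF-b1 at 24 h post-dose in a primary human skin co-culture of keratinocytes and fibroblasts, with gain or loss judged against DMSO. Parallel SRB total-protein staining flags overt cytotoxicity.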

[12] = read-out: C-C motif chemokine 2 (Homo sapiens) (UniProt P13500); test: BSK_KF3CT_MCP1: BioMAP Diversity Plus: KF3CT Assay for Monocyte Chemoattractant Protein 1 (MCP1/CCL2) Biomarker Activity (AID 2283073); conditions: primary human keratinocytes with fibroblasts; actives raise or lower the signal
How it was run: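 Human keratinocyte plus foreskin fibroblast primary co-culture exposed to chemical for 24 h. MCP-1 levels measured by ELISA. Bidirectional curve fitting relative to DMSO negative control as baseline.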

[13] = read-out: Matrix Metallopeptidase 9 (MMP9), MMP9 (gene 4318); test: BSK_KF3CT_MMP9: BioMAP Diversity Plus: KF3CT Assay for Matrix Metallopeptidase 9 (MMP9) Biomarker Activity (AID 2283074); conditions: primary human keratinocytes with fibroblasts; actives raise or lower the signal
How it was run: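 Values come from bidirectional fitting relative to DMSO of MMP-9 levels, which were measured by ELISA. Measurements were taken 24 h after chemical dosing of a keratinocyte and foreskin fibroblast co-culture.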

[14] = read-out: urokinase plasminogen activator (uPA), PLAU (gene 5328); test: BSK_KF3CT_uPA: BioMAP Diversity Plus: KF3CT Assay for urokinase plasminogen activator (uPA) Biomarker Activity (AID 2283075); conditions: primary human keratinocytes with fibroblasts; actives raise or lower the signal
How it was run: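 Values derive from bidirectional fitting against DMSO controls. Keratinocyte/foreskin fibroblast co-cultures received chemical; 24 h later uPA was detected by ELISA, with SRB total-protein staining in parallel wells for overt cytotoxicity.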

CD40, CD40 (gene 958) = test: BSK_LPS_CD40: BioMAP Diversity Plus: LPS Assay for CD40 Biomarker Activity (AID 2283076); conditions: primary human HUVEC with PBMC; actives raise or lower the signal
How it was run: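 Primary human umbilical vein endothelial cells co-cultured with peripheral blood mononuclear cells, LPS-stimulated, were dosed with chemical and read 24 h later. CD40 levels were measured by ELISA and fitted bidirectionally against DMSO as negative control and baseline.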

[15] = read-out: E-selectin (Homo sapiens) (UniProt P16581); test: BSK_LPS_Eselectin: BioMAP Diversity Plus: LPS Assay for Eselectin Biomarker Activity (AID 2283077); conditions: primary human HUVEC with PBMC; actives raise or lower the signal
How it was run: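 Human umbilical vein endothelial cells co-cultured with peripheral blood mononuclear cells under LPS stimulation; E-selectin measured by ELISA 24 h after chemical dosing. Activity fitted bidirectionally against DMSO as negative control and baseline.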

[16] = read-out: Interleukin-8 (IL8), CXCL8 (gene 3576); test: BSK_LPS_IL8: BioMAP Diversity Plus: LPS Assay for Interleukin-8 (IL8) Biomarker Activity (AID 2283078); conditions: primary human HUVEC with PBMC; actives raise or lower the signal
How it was run: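 Human umbilical vein endothelial cells co-cultured with PBMC were stimulated with LPS; IL-8 levels were measured by ELISA 24 h after chemical dosing. Activity was fitted bidirectionally against DMSO as negative control and baseline.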

[17] = BSK_LPS_SRB: Viability Assessment in the BioMAP Diversity Plus: LPS Assay (AID 2283079); conditions: primary human HUVEC with PBMC;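 note: total protein by sulforhodamine B absorbance as a cytotoxicity measure; measured one day after compound addition; fitted in both directions against DMSO so loss or gain of signal counts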
How it was run: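 Human umbilical vein endothelial cells co-cultured with PBMC (LPS system) were dosed for 24 h. Total protein was stained with 0.1% sulforhodamine B after 10% TCA fixation, read at 560 nm, and fitted bidirectionally against DMSO baseline.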

[18] = read-out: TIMP metallopeptidase inhibitor 2 (TIMP2), TIMP2 (gene 7077); test: BSK_KF3CT_TIMP2: BioMAP Diversity Plus: KF3CT Assay for TIMP metallopeptidase inhibitor 2 (TIMP2) Biomarker Activity (AID 2283071); conditions: primary human keratinocytes with fibroblasts; actives raise or lower the signal
How it was run: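 TIMP-2 measured by ELISA at 24 h in human keratinocyte/fibroblast primary co-cultures exposed to chemicals. Both increases and decreases were fitted against DMSO. Parallel cultures were stained with SRB for total protein as an overt-cytotoxicity check.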

Measured: AC50

E-selectin (Homo sapiens), sequence (P16581 whole entry, looked up): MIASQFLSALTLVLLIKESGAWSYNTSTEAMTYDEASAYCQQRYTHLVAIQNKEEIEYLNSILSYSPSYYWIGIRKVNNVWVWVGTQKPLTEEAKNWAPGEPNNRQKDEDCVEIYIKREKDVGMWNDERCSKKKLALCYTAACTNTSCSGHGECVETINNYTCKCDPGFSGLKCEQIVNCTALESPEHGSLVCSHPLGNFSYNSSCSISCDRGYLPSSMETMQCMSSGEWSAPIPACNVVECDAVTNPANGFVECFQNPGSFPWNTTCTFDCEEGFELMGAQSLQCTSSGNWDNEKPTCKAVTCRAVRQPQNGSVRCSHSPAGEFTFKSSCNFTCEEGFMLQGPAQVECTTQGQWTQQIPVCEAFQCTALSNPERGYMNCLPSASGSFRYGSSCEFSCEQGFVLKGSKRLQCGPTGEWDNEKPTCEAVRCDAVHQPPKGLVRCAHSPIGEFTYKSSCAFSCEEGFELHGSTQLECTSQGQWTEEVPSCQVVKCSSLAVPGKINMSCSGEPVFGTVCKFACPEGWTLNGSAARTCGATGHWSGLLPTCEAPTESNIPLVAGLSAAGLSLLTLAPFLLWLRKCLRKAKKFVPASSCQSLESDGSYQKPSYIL

CC(C)(C)c1ccc(O)cc1
not listed: [18]
inactive: all other assays above

C=CC(=O)OCC(F)(F)C(F)F
active: [1] 22.8 µM and 23 µM | [3] 30 µM and 31.7 µM | [4] 36.7 µM and 38.4 µM | [5] 20 µM and 11.1 µM | CD40, CD40 (gene 958) 24 µM and 19.9 µM | [16] 49 µM and 30 µM
not listed: [11] | [15] | [18]
inactive: all other assays above

O=S1(=O)OCC2C(CO1)C1(Cl)C(Cl)=C(Cl)C2(Cl)C1(Cl)Cl (configuration not stated)
active: [11] 35.6 µM
not listed: [8] | [15]
inactive: all other assays above

CSC(C)(C)C=NO
not listed: [8] | [15] | [18]
inactive: all other assays above

CCOS(=O)(=O)OCC
not listed: [8] | [15] | [18]
inactive: all other assays above

CCNc1nc(Cl)nc(NC(C)(C)C)n1
not listed: [8] | [15] | [18]
inactive: all other assays above

O=C(O)C(F)(OC(F)(F)C(F)(F)C(F)(F)F)C(F)(F)F (configuration not stated)
active: [16] 18 µM and 12.1 µM
inactive: [1] | [2] | [3] | [4] | [5] | [6] | [7] | [9] | [10] | [18] | [12] | [13] | [14] | CD40, CD40 (gene 958) | [15] | [16] | [17]
